Reference: the supplement of paper PMC12669032
A number with no mark means an inactive call.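 Rule for the calls: active = AUC reduced over 20% with Padj below 0.05 in at least 2 of 3 replicates; inactive = otherwise.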

Tests used:
Assay in all cases: growth AUC relative to DMSO control (median of replicates) (fraction); higher = more growth (less inhibition), active = hit call of the paper
Conditions in all cases: 20 µM; 24 h
Akkermansia muciniphila = tested on: Akkermansia muciniphila
In short: (§1)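 Gut bacterial monocultures in mGAM were treated with 20 µM compound (1% DMSO) and grown anaerobically at 37 °C in round-bottom 96-well plates from OD600 0.05. OD600 was read hourly for 24 h, with the minimum OD set to 0. Area under the growth curve was normalised to the plate median of solvent-only wells, or to row and column medians on the industrial chemical plate. Each value is the median of three biological replicates, each grown on a separate day.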

Bacteroides caccae = tested on: Bacteroides caccae
In short: as §1

Bacteroides clarus = tested on: Bacteroides clarus
In short: as §1

Bacteroides dorei = tested on: Bacteroides dorei
In short: as §1

Bacteroides stercoris = tested on: Bacteroides stercoris
In short: as §1

[1] = tested on: Bacteroides thetaiotaomicron
In short: as §1

Bacteroides uniformis = tested on: Bacteroides uniformis
In short: as §1

[2] = tested on: Bifidobacterium longum subsp. longum
In short: as §1

Clostridium difficile = tested on: Clostridium difficile
In short: as §1

Collinsella aerofaciens = tested on: Collinsella aerofaciens
In short: as §1

Coprococcus comes = tested on: Coprococcus comes
In short: as §1

Escherichia coli ED1a = tested on: Escherichia coli ED1a
In short: as §1

Escherichia coli IAI1 = tested on: Escherichia coli IAI1
In short: as §1

Eubacterium rectale = tested on: Eubacterium rectale
In short: as §1

[3] = tested on: Fusobacterium nucleatum subsp. animalis
In short: as §1

Lactobacillus gasseri = tested on: Lactobacillus gasseri
In short: as §1

Lactobacillus paracasei = tested on: Lactobacillus paracasei
In short: as §1

Odoribacter splanchnicus = tested on: Odoribacter splanchnicus
In short: as §1

[4] = tested on: Parabacteroides distasonis
In short: as §1

Parabacteroides merdae = tested on: Parabacteroides merdae
In short: as §1

Compound | growth AUC (Akkermansia muciniphila) | growth AUC (Bacteroides caccae) | growth AUC (Bacteroides clarus) | growth AUC (Bacteroides dorei) | growth AUC (Bacteroides stercoris) | growth AUC [1] | growth AUC (Bacteroides uniformis) | growth AUC [2] | growth AUC (Clostridium difficile) | growth AUC (Collinsella aerofaciens) | growth AUC (Coprococcus comes) | growth AUC (Escherichia coli ED1a) | growth AUC (Escherichia coli IAI1) | growth AUC (Eubacterium rectale) | growth AUC [3] | growth AUC (Lactobacillus gasseri) | growth AUC (Lactobacillus paracasei) | growth AUC (Odoribacter splanchnicus) | growth AUC [4] | growth AUC (Parabacteroides merdae)
COc1c(Cl)ccc(Cl)c1Cl | 1.02 | 0.971 | 0.985 | 0.995 | 1.19 | 1.01 | 0.99 | 1.04 | 1.01 | 0.98 | 0.973 | 0.967 | 0.99 | 1.01 | 1.04 | 0.879 | 0.937 | 1 | 0.985 | 0.981
ClC1=C(Cl)[C@]2(Cl)[C@@H]3[C@H]4C[C@H]([C@@H]5O[C@H]45)[C@@H]3[C@@]1(Cl)C2(Cl)Cl | 0.861 | 0.979 | 0.864 | 0.958 | 0.773 | 0.925 | 0.709 (active) | 0.962 | 1 | 0.936 | 0.943 | 0.994 | 0.966 | 1.02 | 1.05 | 0.936 | 0.963 | 0.998 | 0.897 | 0.946
O=C(O)CCl | 0.94 | 0.966 | 0.991 | 0.982 | 1.07 | 1 | 0.947 | 0.938 | 0.995 | 0.976 | 0.98 | 0.995 | 0.984 | 0.974 | 0.929 | 1.03 | 1.03 | 0.986 | 0.949 | 1.02
O=C(NC(=O)c1c(F)cccc1F)Nc1cc(Cl)c(OC(F)(F)C(F)C(F)(F)F)cc1Cl (stereo not given) | 0.997 | 0.981 | 0.982 | 1.02 | 1.01 | 0.99 | 0.962 | 0.981 | 1.04 | 0.94 | 0.919 | 0.996 | 1 | 1.01 | 1.01 | 0.989 | 0.976 | 0.993 | 0.964 | 0.988
CSc1nnc(C(C)(C)C)c(=O)n1N | 0.996 | 1.07 | 1.01 | 1.02 | 1.06 | 0.996 | 1.02 | 1.09 | 1.03 | 1 | 1.07 | 1.04 | 1.01 | 0.997 | 1.03 | 1.06 | 1.03 | 1.05 | 1.02 | 1.01
CNC(=O)ON=C(CSC)C(C)(C)C | 0.989 | 1.01 | 0.992 | 0.929 | 1 | 0.986 | 1.04 | 0.999 | 1 | 0.983 | 0.968 | 1.01 | 1 | 0.981 | 1.01 | 1.03 | 0.985 | 0.983 | 1.02 | 1.02
COC(C)(C)CCCC(C)C/C=C/C(C)=C/C(=O)OC(C)C (stereo not given) | 0.867 | 1 | 0.989 | 0.996 | 1.03 | 0.981 | 0.963 | 0.987 | 1.02 | 1.04 | 1.01 | 1.01 | 1 | 0.831 | 1 | 1.04 | 1.04 | 0.999 | 1 | 1
CCOP(=S)(OCC)Oc1cnccn1 | 0.892 | 0.985 | 0.963 | 1.01 | 0.979 | 0.985 | 0.982 | 1.04 | 0.974 | 0.993 | 0.984 | 0.988 | 0.963 | 0.813 | 1.01 | 0.993 | 1.01 | 1.04 | 1 | 1.01
O=C(O)COc1cc(Cl)c(Cl)cc1Cl | 0.934 | 1.02 | 0.954 | 1.01 | 0.978 | 0.985 | 1.01 | 0.708 | 1.01 | 1.07 | 0.994 | 0.965 | 1.04 | 0.93 | 0.989 | 1.19 | 0.995 | 0.98 | 1 | 0.98
CC(COc1ccc(Oc2ccccc2)cc1)Oc1ccccn1 (stereo not given) | 0.989 | 0.949 | 0.98 | 1.01 | 0.78 | 0.993 | 0.994 | 1.04 | 0.99 | 0.994 | 0.962 | 0.999 | 0.968 | 1.04 | 0.97 | 0.989 | 0.939 | 1.03 | 0.979 | 0.929
CCCOP(=S)(OCCC)SCC(=O)N1CCCCC1C (stereo not given) | 0.978 | 0.956 | 0.953 | 0.968 | 0.892 | 0.873 | 0.9 | 1.06 | 1.02 | 1.06 | 0.943 | 0.985 | 1 | 1 | 1.08 | 0.891 | 1.02 | 1.01 | 0.676 (active) | 0.955
CC1CCCCC1NC(=O)Nc1ccccc1 (mixture of isomers) | 0.952 | 1 | 0.967 | 0.993 | 0.973 | 0.969 | 0.959 | 0.898 | 1.01 | 0.976 | 0.989 | 0.995 | 0.972 | 0.942 | 0.999 | 1.01 | 0.926 | 1.01 | 0.982 | 0.986
COc1cc(OC)nc(NC(=O)NS(=O)(=O)c2cc(NC=O)ccc2C(=O)N(C)C)n1 | 0.976 | 1.01 | 0.979 | 0.984 | 1.06 | 0.971 | 1.03 | 1.03 | 1.01 | 1.05 | 0.993 | 0.996 | 1.01 | 0.998 | 1.06 | 0.902 | 1.05 | 1.01 | 0.977 | 0.951
C#CCN1CC(=O)N(COC(=O)C2C(C=C(C)C)C2(C)C)C1=O (mixture of isomers) | 0.804 | 0.949 | 0.936 | 0.96 | 0.986 | 0.952 | 0.962 | 0.949 | 0.997 | 1.02 | 0.982 | 0.991 | 0.968 | 0.805 | 0.945 | 0.994 | 0.997 | 0.958 | 0.996 | 0.927
CC(C)C1(C)N=C(c2ncccc2C(=O)O)NC1=O (stereo not given) | 0.976 | 0.918 | 1.01 | 0.761 | 1.17 | 0.974 | 1.02 | 1 | 0.991 | 0.978 | 1.02 | 0.993 | 0.974 | 1.01 | 1.04 | 0.946 | 1.03 | 0.989 | 1.04 | 0.997
